System: PPARg:RXRa (NR concentration 180 nM, RXRa partner concentration 90 nM)
Test: PBM binding z-score (relative to random genomic background probes); higher = stronger binding; sequences stand for … in GC…GCGATTGACAGCGTAGAATGAAGG
Outline: (§1)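 Scanned fluorescence from custom Agilent 4×180K protein-binding microarrays was regression-normalized. Binding z-scores use random background probes as reference. Ligand-free nuclear receptor dimers were incubated on the arrays for 1 h and detected with antibodies against each partner (one per run).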

| Sequence | PBM binding z-score |
| --- | --- |
| GCTAGTTGGTCAGTAAATGGTCACACACCGGTCG | 0.366 |
| AGCTCTAGGTAAAAGTTCAGTGAATCCCGAGGAT | 7.73 |
| TAGCCTAGGTCATTCAGGGGCCAGTATGGAAAGC | 2.1 |
| TAGCCTAGGTCATAGGCCAGTATACCACGCGAAC | 4.51 |
| CAATCTAGGTCAAAGGTCAAAGTCGAGCCAACCA | 14 |
| AGACAAAGTTCAGGACGAGGTAACGTAAAGCACG | 2.53 |
| CCTGCTAGTTCATGGTCAGCTAATCTACAGTATG | -0.348 |
| TCTCGGAGGACACGAAAAGTCAGAGCTCGACATC | 0.122 |
| TGACTGAGGTTAAAGATCAGGGAACGTGGCGTCG | 3.09 |
| TATACAGGGTCTAAGGCCAGAGTACGAATGTCGA | 1.09 |
| ATCTGTAGGTTATCGGGTCATTCAGTTTGCGCAT | 3.9 |
| GCTGCTCGGTCAACTGATGGTCAGCTAAAGCTCG | -0.584 |
| CCTTACAGGTCACGAGGTTATAGCACGACGAGCG | 7.55 |
| GCTGCTAGGTCGACTGATGGTCAGCTAAAGCTCG | -0.467 |
| TAGCCTAAGTCATGGGCCAGTATACCACGCGAAC | 0.437 |
| CAAACTAGGTCAAAGGTCAAAGCCGAGCCAACCA | 13.1 |
| TCTAGTTGGTCAAAGGCCACACACTCGAAATGCG | 6.54 |
| AGATTGAGGTTACCAAAGATCAGGGAAACGCTTG | 2.04 |
| CCTAGCAGGCCACGGTCACTCAAGCATTTCGCTT | 0.0164 |
| AGAATGAGGTTACCAGAGATCAGGGAAACGCTTG | 2.77 |

| Sequence | PBM binding z-score |
| --- | --- |
| CCTACTGGGCCAATGTCATTGATCAGTCAAAGCA | 0.865 |
| CCTACTGGGCCAACAAGGTCATTGATGCCGATAA | 3.23 |
| CCTACTGGGCGATTCAGAGGTCATTGATCATATG | 0.564 |
| CGTCCAACGTCAGCAGGTCAGTGAAAGCGACGTG | -0.188 |
| GGTACGAGGGCAAAGTTGATAGCATCTGTCGACG | 5.89 |
| CCTAGTTGGTCAAGGTCTCACACGCTATAGGTAC | 0.786 |
| ATATGTAGGTTACATCCGGGTCTTTCAGGCTATG | 4.92 |
| AGTCAAAGTTCAGTAGGTAACGTAAGATTCAGCT | 5.39 |
| CAAACTAGGTCACGAAAGGTCAAATTCGAATGAC | 10.6 |
| CATACAGGGTAAGCTAGGCCAGAGTAGGGACGGC | 0.575 |
| CCTGCTAGTTCAATGGTCAGCTAAAGCAGCTCGC | -0.523 |
| CCTAGTTGGTCAGGTGGTCACACACCGGATATGA | 0.84 |
| TAGCCTAGGTCATTGGACCAGTATAGTACGCATC | 2.88 |
| CCTGCTAGGTCAATGGTCAGCTAAAGCAGCTCGC | 4.36 |
| GCTGCTAGGTCAACTGATGGTCAGCTAGAGCTCG | 2.7 |
| ATCGAAAGGTGGACGAGGTGAGTATACACCGTTT | 0.872 |
| CCCGCTAGGTCATGGTCAGCTAATCTACAGTATG | 2.43 |
| CCAGACAGGTGAAAGGTAACTCACTCTGGTACGC | 6.03 |
| CCTAGCAGACCAATCTGGGTCACTCAAGGCTTGA | 1.8 |

System: PPARg:RXRa 270nM:90nM, anti-RXR (NR concentration 270 nM, RXRa partner concentration 90 nM)
Test: as above
Outline: as §1

| Sequence | PBM binding z-score |
| --- | --- |
| GCTAGTTGGTCAGTAAATGGTCACACACCGGTCG | -0.00235 |
| AGCTCTAGGTAAAAGTTCAGTGAATCCCGAGGAT | 7.47 |
| TAGCCTAGGTCATTCAGGGGCCAGTATGGAAAGC | 2.25 |
| TAGCCTAGGTCATAGGCCAGTATACCACGCGAAC | 4.54 |
| CAATCTAGGTCAAAGGTCAAAGTCGAGCCAACCA | 11.2 |
| AGACAAAGTTCAGGACGAGGTAACGTAAAGCACG | 2.93 |
| CCTGCTAGTTCATGGTCAGCTAATCTACAGTATG | -0.236 |
| TCTCGGAGGACACGAAAAGTCAGAGCTCGACATC | 1.13 |
| TGACTGAGGTTAAAGATCAGGGAACGTGGCGTCG | 3.98 |
| TATACAGGGTCTAAGGCCAGAGTACGAATGTCGA | 1.86 |
| ATCTGTAGGTTATCGGGTCATTCAGTTTGCGCAT | 4.43 |
| GCTGCTCGGTCAACTGATGGTCAGCTAAAGCTCG | -0.239 |
| CCTTACAGGTCACGAGGTTATAGCACGACGAGCG | 6.56 |
| GCTGCTAGGTCGACTGATGGTCAGCTAAAGCTCG | -0.365 |
| TAGCCTAAGTCATGGGCCAGTATACCACGCGAAC | 0.385 |
| CAAACTAGGTCAAAGGTCAAAGCCGAGCCAACCA | 11.3 |
| TCTAGTTGGTCAAAGGCCACACACTCGAAATGCG | 7.01 |
| AGATTGAGGTTACCAAAGATCAGGGAAACGCTTG | 2.22 |
| CCTAGCAGGCCACGGTCACTCAAGCATTTCGCTT | 0.322 |
| AGAATGAGGTTACCAGAGATCAGGGAAACGCTTG | 2.74 |

| Sequence | PBM binding z-score |
| --- | --- |
| CCTACTGGGCCAATGTCATTGATCAGTCAAAGCA | 0.774 |
| CCTACTGGGCCAACAAGGTCATTGATGCCGATAA | 3.3 |
| CCTACTGGGCGATTCAGAGGTCATTGATCATATG | 1.87 |
| CGTCCAACGTCAGCAGGTCAGTGAAAGCGACGTG | -0.476 |
| GGTACGAGGGCAAAGTTGATAGCATCTGTCGACG | 6.23 |
| CCTAGTTGGTCAAGGTCTCACACGCTATAGGTAC | 1.09 |
| ATATGTAGGTTACATCCGGGTCTTTCAGGCTATG | 4.07 |
| AGTCAAAGTTCAGTAGGTAACGTAAGATTCAGCT | 5.2 |
| CAAACTAGGTCACGAAAGGTCAAATTCGAATGAC | 8.52 |
| CATACAGGGTAAGCTAGGCCAGAGTAGGGACGGC | -0.433 |
| CCTGCTAGTTCAATGGTCAGCTAAAGCAGCTCGC | 0.0511 |
| CCTAGTTGGTCAGGTGGTCACACACCGGATATGA | 1.18 |
| TAGCCTAGGTCATTGGACCAGTATAGTACGCATC | 3.16 |
| CCTGCTAGGTCAATGGTCAGCTAAAGCAGCTCGC | 5.49 |
| GCTGCTAGGTCAACTGATGGTCAGCTAGAGCTCG | 2.98 |
| ATCGAAAGGTGGACGAGGTGAGTATACACCGTTT | 0.439 |
| CCCGCTAGGTCATGGTCAGCTAATCTACAGTATG | 2.82 |
| CCAGACAGGTGAAAGGTAACTCACTCTGGTACGC | 6.05 |
| CCTAGCAGACCAATCTGGGTCACTCAAGGCTTGA | 2.09 |

Source: the supplement of paper PMC6555819
